The supplement of paper PMC6609913
Counter-ions that a name gives are not always drawn. ± gives the standard deviation of the averaged measurements. The full ranking holds about 1,300 compounds; the median of “normalised cell viability” is about 1, and the lowest 2% start at about 0.14. This excerpt belongs to a sample that is enriched for the lowest values.

System: V-C8 (BRCA2-deficient hamster cells)
Experiment: normalised cell viability (fraction of plate median); higher = more viable cells (less toxic)
Settings: 5 µM
Outline: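 Library drugs, held as 10 mM stocks in DMSO, were diluted to 5 μM in 100 μl medium and added to 96-well plates of V-C8 hamster cells, either lacking BRCA2 or with BRCA2 restored, 24 h after seeding. Plates ran for 3 days (screen 1) or 6 days (screen 2), alongside solvent-only wells. Viability came from a resazurin readout, median-plate normalised, as the mean of triplicate wells.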

Row | Structure (SMILES) | normalised cell viability (treatment time: 3 days) | normalised cell viability (treatment time: 6 days)
1 | Cc1cc(N)c2ccccc2[n+]1CCCCCCCCCC[n+]1c(C)cc(N)c2ccccc21 [Dequalinium dichloride] | 0.171 ± 0.0032 | 0.162 ± 0.013
2 | CC(=O)N(O)CCCCCNC(=O)CCC(=O)N(O)CCCCCNC(=O)CCC(=O)N(O)CCCCCN [Deferoxamine mesylate] | 0.305 ± 0.021 | 0.198 ± 0.011
3 | c1ccc(CNc2ncnc3nc[nH]c23)cc1 [Aminopurine, 6-benzyl] | 0.947 ± 0.1 | 0.94 ± 0.075
4 | CC[C@H](C)[C@H](N)C1=N[C@H](C(=O)N[C@@H](CC(C)C)C(=O)N[C@H](CCC(=O)O)C(=O)N[C@H](C(=O)N[C@H]2CCCCNC(=O)[C@H](CC(N)=O)NC(=O)[C@@H](CC(=O)O)NC(=O)[C@H](Cc3cnc[nH]3)NC(=O)[C@@H](Cc3ccccc3)NC(=O)[C@H]([C@@H](C)CC)NC(=O)[C@@H](CCCN)NC2=O)[C@@H](C)CC)CS1 [Bacitracin] | 1.05 ± 0.02 | 0.983 ± 0.061
5 | O=C(O)c1cc(/N=N/c2ccc(S(=O)(=O)Nc3ccccn3)cc2)ccc1O [Sulfasalazine] | 1.03 ± 0.056 | 0.993 ± 0.046
6 | O=C1NCN(c2ccccc2)C12CCN(CCCC(c1ccc(F)cc1)c1ccc(F)cc1)CC2 [Fluspirilen] | 0.472 ± 0.045 | 0.235 ± 0.12
7 | CCOc1ccc(Cc2nccc3cc(OCC)c(OCC)cc23)cc1OCC [Ethaverine hydrochloride] | 0.625 ± 0.013 | 0.534 ± 0.022
8 | OCC(O)CN1CCN(c2ccccc2)CC1 (racemic) [Dropropizine (R,S)] | 0.964 ± 0.051 | 1.01 ± 0.057
9 | COc1ccc2c(c1)C(=O)N(CCc1ccc(S(=O)(=O)NC(=O)NC3CCCCC3)cc1)C(=O)C2(C)C [Gliquidone] | 1.05 ± 0.077 | 1.08 ± 0.049
10 | C[C@H](O)C(=O)Nc1c(I)c(C(=O)NC(CO)CO)c(I)c(C(=O)NC(CO)CO)c1I [Iopamidol] | 0.952 ± 0.093 | 1.09 ± 0.06
11 | CCN(CCO)CCCC(C)Nc1ccnc2cc(Cl)ccc12 (centres undefined) [Hydroxychloroquine sulfate] | 0.365 ± 0.05 | 0.524 ± 0.048
12 | CC(=O)O[C@]1(C(C)=O)CC[C@H]2[C@@H]3C=C(Cl)C4=CC(=O)CC[C@]4(C)[C@H]3CC[C@@]21C [Chlormadinone acetate] | 0.998 ± 0.06 | 0.983 ± 0.043
13 | CC(C)(C(=O)O)c1ccc(C(O)CCCN2CCC(C(O)(c3ccccc3)c3ccccc3)CC2)cc1 (centres undefined) [Fexofenadine HCl] | 1.09 ± 0.02 | 1.04 ± 0.046
14 | CCN(CC)CCc1nc(-c2ccccc2)no1 [Oxalamine citrate salt] | 0.986 ± 0.061 | 0.933 ± 0.14
15 | CCCCc1cc2ccccc2c(OCCN(C)C)n1 [Dimethisoquin hydrochloride] | 1.03 ± 0.087 | 1.04 ± 0.05
16 | C#C[C@]1(O)CC[C@H]2[C@@H]3CCC4=CCCC[C@@H]4[C@H]3CC[C@@]21C [Lynestrenol] | 1.1 ± 0.046 | 1.12 ± 0.063
17 | Cc1cc(/C=C/c2ccc3cc(N(C)C)ccc3[n+]2C)c(C)n1-c1ccccc1 [Pyrvinium pamoate] | 0.132 ± 0.0063 | 0.172 ± 0.012
18 | c1ccc(-c2ccc(C(c3ccccc3)n3ccnc3)cc2)cc1 (centres undefined) [Bifonazole] | 0.878 ± 0.032 | 0.74 ± 0.06
19 | Clc1ccc(C(Cn2ccnc2)OCc2c(Cl)cccc2Cl)c(Cl)c1 (centres undefined) [Isoconazole] | 1.12 ± 0.04 | 1.09 ± 0.045
20 | N#CC(c1ccc(Cl)cc1)c1c(Cl)cc(-n2ncc(=O)[nH]c2=O)cc1Cl (centres undefined) [Diclazuril] | 0.905 ± 0.068 | 0.875 ± 0.068
21 | C[C@H]1NC(=O)NC1=O [Methylhydantoin-5-(D)] | 0.968 ± 0.032 | 0.954 ± 0.077
22 | Clc1ccc(CCC(Cn2ccnc2)Sc2c(Cl)cccc2Cl)cc1 (centres undefined) [Butoconazole nitrate] | 0.839 ± 0.015 | 0.801 ± 0.028
23 | CN(C/C=C/c1ccccc1)Cc1cccc2ccccc12 [Naftifine hydrochloride] | 0.199 ± 0.019 | 0.219 ± 0.0077
24 | C#CCN(C)CCCOc1ccc(Cl)cc1Cl [Clorgyline hydrochloride] | 1.11 ± 0.063 | 1.019 ± 0.0054

Row | Structure (SMILES) | normalised cell viability (treatment time: 3 days) | normalised cell viability (treatment time: 6 days)
25 | O=C(CCCCC(=O)Nc1c(I)cc(I)c(C(=O)O)c1I)Nc1c(I)cc(I)c(C(=O)O)c1I [Iodipamide] | 1.03 ± 0.06 | 0.972 ± 0.029
26 | CCOc1ccc2c(c1)C(C)=CC(C)(C)N2 [Ethoxyquin] | 0.883 ± 0.014 | 1.2 ± 0.26
27 | OC[C@H]1O[C@@H](Oc2ccc(O)cc2)[C@H](O)[C@@H](O)[C@@H]1O [Arbutin] | 1.05 ± 0.026 | 1.03 ± 0.058
28 | COCC1=C(C(=O)OC(C)OC(=O)OC(C)C)N2C(=O)[C@@H](NC(=O)/C(=N\OC)c3csc(N)n3)[C@H]2SC1 (some centres undefined) [Cefpodoxime proxetil] | 1.18 ± 0.025 | 1.06 ± 0.086
29 | CC(=O)N1CCN(c2ccc(OCC3COC(Cn4ccnc4)(c4ccc(Cl)cc4Cl)O3)cc2)CC1 (centres undefined) [Ketoconazole] | 0.8 ± 0.022 | 0.898 ± 0.028
30 | CC(=O)NC[C@H]1CN(c2ccc(N3CCOCC3)c(F)c2)C(=O)O1 [Linezolid] | 1.04 ± 0.039 | 0.972 ± 0.047
31 | C=CC1=C(C(=O)O)N2C(=O)[C@@H](NC(=O)/C(=N\O)c3csc(N)n3)[C@H]2SC1 [Cefdinir] | 1.016 ± 0.0043 | 1.01 ± 0.06
32 | CCN(CC)CCCC(C)Nc1ccnc2cc(Cl)ccc12 (centres undefined) [Chloroquine diphosphate] | 0.756 ± 0.026 | 0.76 ± 0.0079
33 | O=C(CCCCCCC(=O)Nc1ccccc1)NO [Vorinostat] | 0.14 ± 0.012 | 0.168 ± 0.012
34 | CCCCNc1c(C(=O)OCC)c(C)nc2c1cnn2CC [Tracazolate hydrochloride] | 0.947 ± 0.034 | 1.03 ± 0.013
35 | N#Cc1ccc(C2CCCc3cncn32)cc1 (centres undefined) [Fadrozole hydrochloride] | 1.01 ± 0.087 | 0.97 ± 0.079
36 | Nc1nc(=O)c2c([nH]1)NC[C@@H](CNc1ccc(C(=O)N[C@@H](CCC(=O)O)C(=O)O)cc1)N2C=O [Folinic acid calcium salt] | 1.05 ± 0.036 | 1.11 ± 0.06
37 | Nc1c2c(nc3ccccc13)CCCC2 [Tacrine hydrochloride] | 0.984 ± 0.031 | 1.1 ± 0.049
38 | CCN(CC)CCOC(=O)C(c1ccccc1)c1ccccc1 [Adiphenine hydrochloride] | 0.976 ± 0.021 | 1.02 ± 0.039
39 | CC(C)Cn1cnc2c(N)nc3ccccc3c21 [Imiquimod] | 1.11 ± 0.044 | 1.02 ± 0.064
40 | CNC(=C[N+](=O)[O-])NCCSCc1ccc(CN(C)C)o1 [Ranitidine hydrochloride] | 1.02 ± 0.13 | 1.08 ± 0.045
41 | CC(=O)Nc1ccc(CC(=O)O)cc1 [Actarit] | 1.05 ± 0.015 | 1.03 ± 0.038
42 | CN(CCCCCCCCCCN(C)C(=O)Oc1cccc([N+](C)(C)C)c1)C(=O)Oc1cccc([N+](C)(C)C)c1 [Demecarium bromide] | 0.828 ± 0.022 | 0.812 ± 0.013
43 | CC(C)(S)[C@@H](N)C(=O)O [Penicillamine] | 0.964 ± 0.074 | 1.04 ± 0.097
44 | CC(C)(C)NC[C@H](O)COc1nsnc1N1CCOCC1 [Timolol maleate salt] | 1.01 ± 0.022 | 1.07 ± 0.065
45 | Cc1c(C)c2c(c(C)c1O)CCC(C)(COc1ccc(CC3SC(=O)NC3=O)cc1)O2 (centres undefined) [Troglitazone] | 0.68 ± 0.04 | 0.588 ± 0.04
46 | CCCNC(C)C(=O)Nc1c(C)csc1C(=O)OC (centres undefined) [Articaine hydrochloride] | 1.03 ± 0.024 | 1.06 ± 0.084
47 | COC(=O)N/N=C/c1c[n+]([O-])c2ccccc2[n+]1[O-] [Carbadox] | 0.69 ± 0.18 | 0.549 ± 0.029
